# Several values for one entry are separate records, joined by “and”; a condition that tells them apart may be missing. Equal entries are not always repeated. Results filed as inconclusive are left out. Where a call stands in place of a potency, no number is given. Where a structure was tested more than once in an assay, its records may differ in their call. Activity calls are given as the source filed them. The call rests on the fitted dose curve.
# Test: qHTS assay to identify small molecule antagonists of the sonic hedgehog signaling (Shh) pathway (AID 1259369); further: nearly all actives have a fitted effect of over 45% in size
# Conditions: NIH/3T3 Gli1-Luc reporter, Shh antagonist, luminescence 24 h; series mostly up to 92.4 µM; activity change, negative = inhibition: at the top concentration
# Source text: U.S. Tox21 Program National Center for Advancing Translational Sciences [NCATS] NIH Chemical Genomics Center [NCGC] U.S. Environmental Protection Agency [EPA] National Institutes of Environmental Health Sciences [NIEHS] National Toxicology Program [NTP] U.S. Food and Drug Administration [FDA] Tox21 Assay Overview: The sonic hedgehog (Shh) pathway is essential for normal embryonic development. Dysregulation of the Shh pathway can cause severe developmental defects in organs. Therefore chemicals that interfere with the pathway are potential developmental toxicants. A cell line designated 3T3Gli1-Luc (DMB/OARSA/CFSAN/FDA, Laurel, MD), a NIH/3T3 derived clone containing stably integrated Gli1-Luc reporter is used to detect chemical interference of the Shh pathway, by changes in the expression of the firefly Luc gene under the control of the Gli1 transcriptional response element. This cell line was used to screen Tox21 libraries for identifying and prioritizing the potential developmental toxicants that interfere Shh pathway. Conditioned medium-stimulated mode was used to screen for chemicals inhibiting Shh signaling.
# Tox21 Assay Protocol Summary: 3T3 Gli1-Luc cells were dispensed at 2,000 per well in 5uL of culture medium into white solid bottom 1536-well plates (Greiner Bio-One, Monroe, NC) using a Multidrop Combi (Thermo Scientific, Waltham, MA) dispenser. The assay plates were incubated at 37 C and 5% CO2 for 4hr, and then 23nL of compounds dissolved in DMSO and positive control were transferred using a Pintool station (Wako, San Diego, CA). The compound transfer was followed by the addition of 1ul conditioned medium or assay buffer using two separate tips of Flying Reagent Dispenser (FRD, Aurora Discovery, San Diego, CA). The assay plates were incubated at 37C and 5% CO2 for 24hr. For luciferase read, 4uL of Amplite Luciferase reporter gene assay reagent (AAT Bioquest, Inc. Sunnyvale, CA) was added to each well of the assay plates using FRD and incubated at room temperature for 30min. The luminescence signal was measured using a ViewLux plate reader (Perkin Elmer, Shelton, CT).
# Potency means the concentration at half of the fitted maximal effect.
Structure (SMILES),Potency,"activity change, negative = inhibition"
Nc1ccc(N)c(Cl)c1,15.4 µM (active),
C=CC(C)(O)CCC=C(C)C (stereo not given),inactive,
CC(=O)O[C@]1(C(C)=O)CC[C@H]2[C@@H]3C=C(Cl)C4=CC(=O)CC[C@]4(C)[C@H]3CC[C@@]21C,,-25.5% [at 42.5 µM] (inactive)
OC[C@H]1O[C@@H]2O[C@H]3[C@H](O)[C@@H](O)[C@@H](O[C@H]4[C@H](O)[C@@H](O)[C@@H](O[C@H]5[C@H](O)[C@@H](O)[C@@H](O[C@H]6[C@H](O)[C@@H](O)[C@@H](O[C@H]7[C@H](O)[C@@H](O)[C@@H](O[C@H]1[C@H](O)[C@H]2O)O[C@@H]7CO)O[C@@H]6CO)O[C@@H]5CO)O[C@@H]4CO)O[C@@H]3CO,inactive and 9.13 µM (active),
O=C(O)CCCCCCCCCCCC(=O)O,inactive,
CC(=O)Oc1c(C)c(C)c2c(c1C)CC[C@@](C)(CCC[C@H](C)CCC[C@H](C)CCCC(C)C)O2,inactive,
CCC(Cc1c(I)cc(I)c(N)c1I)C(=O)O (stereo not given),inactive,
C=CCOC(=O)C(=C)C,,3.42% (inactive)
Cc1ccc(C(C)(C)C)c(O)c1,,-11.2% (inactive)
C1CN(SSN2CCOCC2)CCO1,12.1 µM (active) and 24.3 µM (active),
c1ccc2c(c1)[nH]c1ccccc12,inactive,
Oc1c(Cl)ccc(Cl)c1Cl,,-25.3% (inactive)
C[N+](C)(C)CCO,,25.1% (inactive)
C1COCCN1,inactive,
Cc1cccc(Nc2ccccc2C(=O)O)c1C,inactive,
C=C1C[C@H]2[C@@H]3C=C(C)C4=CC(=O)CC[C@]4(C)[C@H]3CC[C@]2(C)[C@@]1(OC(C)=O)C(C)=O,19.7 µM (active) and inactive,
CC1(C)NC(=O)N(c2ccc([N+](=O)[O-])c(C(F)(F)F)c2)C1=O,15.4 µM (active),
CC/C=C\C/C=C\C/C=C\CCCCCCCC(=O)O,inactive and 43.3 µM (active),
CC(C)=CCO,,4.72% (inactive)
CC[C@]12CCCN3CCc4c(n(c5ccccc45)[C@@](O)(C(=O)OC)C1)[C@@H]32,inactive,

Structure (SMILES),Potency,"activity change, negative = inhibition"
CC(=O)Oc1ccc(C(c2ccc(OC(C)=O)cc2)c2ccccn2)cc1,,-25.2% [at 42.5 µM] (inactive)
Brc1nc2ccccc2s1,inactive,
CN(C)/N=N/c1nc[nH]c1C(N)=O,inactive,
CCCCCC1C(=O)CCC1CC(=O)OC (stereo not given),inactive,
CC(=O)[C@@]1(O)CC[C@H]2[C@@H]3C[C@H](C)C4=CC(=O)C=C[C@]4(C)[C@@]3(F)[C@@H](O)C[C@@]21C,6.11 µM (active) and inactive,
CCc1cccc2c3c([nH]c12)C(CC)(CC(=O)O)OCC3 (stereo not given),inactive,
CN1CCOCC1,inactive,
c1ccc2c(c1)ccc1cc3c(ccc4ccccc43)cc12,inactive,
Cc1ccc(C(C)(C)C)cc1,inactive,
CC(=O)OC(C)C,inactive,
O=C(O)c1ccc(O)cc1,inactive,
CCCCCCOCCOCCO,inactive,
Cc1ccc(/C(=C\CN2CCCC2)c2ccccn2)cc1,25.6 µM (active),
CC1=CC(C)(C)Nc2ccccc21,inactive,
C/C=C/C(=O)N(CC)c1ccccc1C,inactive,
CCCOCCO,inactive,
OC[C@@H](O)[C@@H](O[C@@H]1O[C@H](CO)[C@H](O)[C@H](O)[C@H]1O)[C@H](O)[C@@H](O)CO,inactive,
CCCCCC=O,inactive,
O=C1CCc2ccccc2O1,,7.74% (inactive)
CC1(C)C(C=C(Cl)Cl)C1C(=O)OCc1cccc(Oc2ccccc2)c1 (stereo not given),inactive,

# From PubChem BioAssay (Tox21)
